# Measurements from PubChem BioAssay.
# Values without a mark were called inactive. For some assays here: Entries with a potency or affinity are not part of this list. Active and inactive are the calls of the source. Unless noted, no rule for the calls is given here.
# Assays:
# [1] = antimalarial activity against Dd2 strain (AID 2302;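 active = growth inhibition above 50% at the single 2 µM test dose, taken to imply half-maximal potency below 2 µM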;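 also: 0% = DMSO untreated growth and 100% = chloroquine plus artemisinin killed control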); settings: P. falciparum Dd2 in RBCs, LDH growth readout, 72 h; at 2 µM; hits give high values
# [2] = HepG2 cytotoxicity, primary screen, cytotoxicity control for P. falciparum antimalarial project, cell-based, ATP luminescence (AID 2303;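 active = inhibition above 50%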;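 also: 0% = DMSO wells and 100% = digitonin-killed cells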); settings: HepG2 viability, 24-48 h, at 10 µM, hits give high values
# [3] = target: L-lactate dehydrogenase (Plasmodium falciparum (isolate CDC / Honduras)) (UniProt Q27743); assay: PfLDH activity inhibition – cell lysate, 3D7 strain, counter-screen for P. falciparum growth inhibition project (AID 2304);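 also: 0% = vehicle and 100% = reference inhibitor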; settings: P. falciparum 3D7 crude extract, LDH APAD/NBT absorbance; at 2 µM; hits give high values
# [4] = inhibition of 3D7 malaria parasite growth – strain 3D7 (AID 2306);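 also: 0% = DMSO wells and 100% = chloroquine plus artemisinin control wells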; settings: P. falciparum 3D7 erythrocytic growth, LDH absorbance, 72 h; at 2 µM; hits give high values
# [5] = target: Calcium-dependent protein kinase 1 (Plasmodium falciparum (isolate 3D7)) (UniProt P62344); assay: PfCDPK1 kinase inhibitors, biochemical, TCAMS library (AID 1159585; cut-off not given, nearly all actives have IC50 up to about 0.98 µM;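 also: inhibitors leave more ATP so luminescence rises with inhibition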); settings: recombinant PfCDPK1, Kinase-Glo ATP depletion luminescence
# [6] = target: Plasmodium falciparum protein kinase 6 (PK6, PF3D7_1337100) (UniProt Q8IDW1); assay: PfPK6 kinase inhibitors, biochemical, TCAMS library (AID 1159586); settings: recombinant PfPK6, Kinase-Glo ATP depletion luminescence
# [7] = target: Protein kinase 7 (PK7), Plasmodium falciparum 3D7 (PF3D7_0213400) (UniProt Q7YTF7); assay: inhibition of Plasmodium PK7 catalytic activity – biochemical, TCAMS antimalarial set, Kinase-Glo luminescence (AID 1159587); settings: recombinant PfPK7, Kinase-Glo ATP depletion luminescence
# [8] = target: Calcium-dependent protein kinase 4 (Plasmodium falciparum (isolate 3D7)) (UniProt Q8IBS5); assay: PfCDPK4 kinase inhibitors, biochemical, TCAMS library (AID 1159588; cut-off not given, nearly all actives have IC50 up to about 0.91 µM); settings: recombinant PfCDPK4, Kinase-Glo ATP depletion luminescence
# Calcium-dependent protein kinase 4 (Plasmodium falciparum (isolate 3D7)), sequence (Q8IBS5 whole entry, looked up): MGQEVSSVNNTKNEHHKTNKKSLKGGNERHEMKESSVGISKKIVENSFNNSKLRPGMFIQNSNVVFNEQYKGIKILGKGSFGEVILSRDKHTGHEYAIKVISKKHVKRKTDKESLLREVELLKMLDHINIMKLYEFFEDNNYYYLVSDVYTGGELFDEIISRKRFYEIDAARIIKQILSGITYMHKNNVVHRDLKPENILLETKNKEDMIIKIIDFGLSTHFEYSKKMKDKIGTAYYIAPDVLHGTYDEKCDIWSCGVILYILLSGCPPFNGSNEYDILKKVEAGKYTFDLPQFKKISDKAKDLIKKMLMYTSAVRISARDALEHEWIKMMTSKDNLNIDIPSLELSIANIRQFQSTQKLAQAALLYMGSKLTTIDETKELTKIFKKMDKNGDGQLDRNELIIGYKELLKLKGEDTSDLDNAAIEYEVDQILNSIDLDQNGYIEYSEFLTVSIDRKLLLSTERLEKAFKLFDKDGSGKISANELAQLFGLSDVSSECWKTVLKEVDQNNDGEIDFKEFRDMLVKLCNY
# Calcium-dependent protein kinase 1 (Plasmodium falciparum (isolate 3D7)), sequence (P62344 whole entry, looked up): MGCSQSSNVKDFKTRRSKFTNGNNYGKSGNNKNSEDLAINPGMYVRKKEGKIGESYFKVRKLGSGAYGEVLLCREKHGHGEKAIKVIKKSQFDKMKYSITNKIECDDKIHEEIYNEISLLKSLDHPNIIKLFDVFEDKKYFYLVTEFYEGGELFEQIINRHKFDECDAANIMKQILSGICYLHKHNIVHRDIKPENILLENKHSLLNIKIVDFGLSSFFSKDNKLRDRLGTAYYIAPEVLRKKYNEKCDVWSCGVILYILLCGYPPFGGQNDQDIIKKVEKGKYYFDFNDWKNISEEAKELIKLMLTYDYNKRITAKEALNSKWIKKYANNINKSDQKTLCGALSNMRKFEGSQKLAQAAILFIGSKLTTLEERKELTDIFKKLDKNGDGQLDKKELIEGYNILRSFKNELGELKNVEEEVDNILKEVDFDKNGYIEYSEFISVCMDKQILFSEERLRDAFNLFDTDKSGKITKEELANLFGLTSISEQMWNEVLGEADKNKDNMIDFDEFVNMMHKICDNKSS
# Protein kinase 7 (PK7), Plasmodium falciparum 3D7 (PF3D7_0213400), sequence (Q7YTF7 1-343): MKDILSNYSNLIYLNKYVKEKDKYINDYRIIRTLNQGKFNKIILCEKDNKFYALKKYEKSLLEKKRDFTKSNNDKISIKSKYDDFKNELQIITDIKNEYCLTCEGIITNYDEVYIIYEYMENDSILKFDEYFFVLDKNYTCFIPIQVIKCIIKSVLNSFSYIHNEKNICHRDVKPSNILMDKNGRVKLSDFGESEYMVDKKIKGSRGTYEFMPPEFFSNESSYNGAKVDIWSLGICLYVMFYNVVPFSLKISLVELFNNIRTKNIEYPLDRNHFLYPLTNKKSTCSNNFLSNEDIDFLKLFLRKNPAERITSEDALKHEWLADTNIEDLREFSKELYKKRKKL
# Plasmodium falciparum protein kinase 6 (PK6, PF3D7_1337100), sequence (Q8IDW1 1-305): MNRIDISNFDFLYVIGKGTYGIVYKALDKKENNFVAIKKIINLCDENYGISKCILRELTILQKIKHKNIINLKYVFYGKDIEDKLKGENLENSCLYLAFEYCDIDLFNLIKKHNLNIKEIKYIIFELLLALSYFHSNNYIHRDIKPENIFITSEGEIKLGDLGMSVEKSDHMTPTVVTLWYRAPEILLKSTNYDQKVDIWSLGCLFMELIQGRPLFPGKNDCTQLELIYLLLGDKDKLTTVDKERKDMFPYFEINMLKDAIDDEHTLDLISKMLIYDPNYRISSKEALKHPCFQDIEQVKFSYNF
# L-lactate dehydrogenase (Plasmodium falciparum (isolate CDC / Honduras)), sequence (Q27743 whole entry, looked up): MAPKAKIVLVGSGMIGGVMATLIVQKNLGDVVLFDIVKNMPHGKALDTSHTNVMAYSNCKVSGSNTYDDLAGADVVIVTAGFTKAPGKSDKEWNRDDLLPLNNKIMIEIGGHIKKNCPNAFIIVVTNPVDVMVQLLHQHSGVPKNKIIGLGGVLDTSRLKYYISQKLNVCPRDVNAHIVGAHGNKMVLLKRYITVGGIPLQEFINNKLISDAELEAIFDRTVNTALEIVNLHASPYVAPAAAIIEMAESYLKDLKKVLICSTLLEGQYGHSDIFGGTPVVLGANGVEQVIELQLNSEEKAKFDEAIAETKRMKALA
SMILES,growth inhibition [1],inhibition [2],inhibition [3] [%],growth inhibition [4],outcome [5],outcome [6],outcome [7],outcome [8]
Cc1cc(C)cc(OCC(O)CN(Cc2cc(Cl)cc(Cl)c2)C(=O)Nc2ccc([N+](=O)[O-])cc2)c1 (stereo not given),38%,-3%,4,95% (active),inactive,inactive,inactive,inactive
O=C(/C=C/c1ccc(Cl)cc1)NCCCCCN1CCCC(C(=O)Nc2ccc(Cl)c(Cl)c2)C1 (stereo not given),3%,27%,-3,96% (active),inactive,inactive,inactive,inactive
COc1cccc(OC)c1CN1CCC(N(C)CCCCCCCCN2CCC(OC(=O)Nc3ccccc3-c3ccccc3)CC2)CC1,100% (active),100% (active),1,99% (active),inactive,inactive,inactive,inactive
COc1ccc(NC(=O)c2ccc(-c3ccc(-c4cccnc4)cc3)c(C)c2)cc1OCCN(C)C,73% (active),24%,0,99% (active),inactive,inactive,inactive,inactive
COc1ccc(-c2ccc(NC(=O)c3ccc(C#N)cc3)cc2)cc1CN1CCCN(C)CC1,75% (active),27%,-3,99% (active),inactive,inactive,inactive,inactive
COC(=O)c1ccc(OCC(C)NCC(O)c2cccc(C(F)(F)F)c2)cc1 (stereo not given),81% (active),6%,-2,94% (active),inactive,inactive,inactive,inactive
O=C(NCC1CCN(CC2CCCCC2)C1)c1cc(-c2cccc(Cl)c2)cs1 (stereo not given),8%,51% (active),5,85% (active),inactive,inactive,inactive,inactive
CC1(C)N=C(NC(=O)c2ccc([N+](=O)[O-])cc2)N=C(N)N1OCc1ccc2ccccc2c1,78% (active),64% (active),-8,95% (active),inactive,inactive,inactive,inactive
Cc1ccc(-c2ccc3c(c2)C=C(C(=O)NC2CCN(CCNC(=O)c4cccs4)CC2)CCC3)cc1,30%,27%,-1,90% (active),inactive,inactive,inactive,inactive
O=C(NCCNc1ccnc(Nc2ccc(F)cc2)n1)Nc1ccccc1F,4%,22%,5,93% (active),inactive,inactive,inactive,inactive
O=C(/C=C/c1ccc(Cl)c(Cl)c1)NCCCCCN1CCC(NC(=O)Nc2ccc(Oc3ccccc3)cc2)C1 (stereo not given),6%,35%,4,99% (active),inactive,inactive,inactive,inactive
COc1ccc2nc(-c3ccccc3)cc(NCCCNc3cc(-c4ccccc4)nc4ccc(OC)cc34)c2c1,99% (active),100% (active),9,99% (active),inactive,inactive,inactive,inactive
O=C(CCc1cnc[nH]1)Nc1cccc(-c2cccc(-c3nc4ccc(C(F)(F)F)cc4[nH]3)c2)c1,99% (active),17%,7,101% (active),inactive,inactive,inactive,inactive
c1ccc(Oc2ccc(Nc3ccnc(Nc4ccc(CN5CCOCC5)cc4)n3)cc2)cc1,38%,46%,-4,92% (active),inactive,inactive,inactive,inactive
CCOC(=O)c1cnc2c(OC)cc(OC)c(Cl)c2c1Nc1cccc(C)c1C,99% (active),5%,0,102% (active),inactive,inactive,inactive,inactive
CCCCc1ccc(NC(=O)Nc2ccc3c(c2)CCNCC3)cc1,43%,16%,0,95% (active),inactive,inactive,inactive,inactive
Cc1nc(N/C=C/c2ccc(O)cc2)cc(N2CCCC2)n1,54% (active),-11%,-2,93% (active),inactive,inactive,inactive,inactive
COc1ccc(OC(C)CNC(=O)c2cc([N+](=O)[O-])ccc2-c2ccc(OC)cc2)cc1 (stereo not given),44%,18%,3,92% (active),inactive,inactive,inactive,inactive
O=C(Cc1n[nH]c(=O)c2ccccc12)Nc1cccc(C(=O)Nc2cccc(C(F)(F)F)c2)c1,90% (active),0%,-6,97% (active),inactive,inactive,inactive,inactive
CC(C)(C)OC(=O)NCc1ccc(Nc2nnc(-c3ccc(OCC(=O)NCc4ccc(C(C)(C)C)cc4)c([N+](=O)[O-])c3)o2)cc1,82% (active),10%,-2,96% (active),inactive,inactive,inactive,inactive

SMILES,growth inhibition [1],inhibition [2],inhibition [3] [%],growth inhibition [4],outcome [5],outcome [6],outcome [7],outcome [8]
CCCCCN1CCCC1CNS(=O)(=O)c1cccc(C(=O)Nc2cccc(C#N)c2)c1 (stereo not given),7%,19%,-1,90% (active),inactive,inactive,inactive,inactive
O=[N+]([O-])c1ccc(/C=N/Nc2cc(-c3ccccc3)nc3ccccc23)o1,49%,48%,-5,93% (active),inactive,inactive,inactive,inactive
COc1ccc(Cl)cc1NC(=O)Nc1ccc2c(c1)CCN(C1CCC1)CC2,19%,38%,-2,98% (active),inactive,inactive,inactive,inactive
Cc1ccccc1OCCCON1C(N)=NC(N)=NC1(C)C,97% (active),66% (active),4,95% (active),inactive,inactive,inactive,inactive
CS(=O)(=O)c1ccc(CCNCc2ccc(-c3ccc(CN(C(=O)c4ccc(Cl)nc4)C4CCN(Cc5ccccc5)CC4)cc3)nc2)cc1,70% (active),24%,-2,93% (active),inactive,inactive,inactive,inactive
CCCCCc1cnc2nc(N)nc(N)c2c1C,23%,64% (active),-3,96% (active),inactive,inactive,inactive,inactive
Cc1cc2nc(-c3ccc(C(=O)NCc4ccc(Cl)c(Cl)c4)cc3)[nH]c2cc1C,83% (active),6%,1,96% (active),inactive,inactive,inactive,inactive
CCC(C)NC(=O)CN1CN(c2ccccc2)C2(CCN(C(=O)c3ccc4ccccc4c3)CC2)C1=O (stereo not given),78% (active),-6%,-2,95% (active),inactive,inactive,inactive,inactive
O=C(Nc1ccc(Cn2ncc(N3CCCNCC3)c(Cl)c2=O)cc1)Nc1ccc(OCc2ccccc2)cc1,32%,15%,5,90% (active),inactive,inactive,inactive,inactive
Cc1cc(N[C@@H](C)C(=O)Nc2ccccc2)nc(NCCc2ccc(F)cc2)n1,43%,33%,-2,100% (active),inactive,inactive,inactive,inactive
Cc1cc(N[C@@H](Cc2ccccc2)C(=O)NCCc2ccccc2)nc(NCCc2cccs2)n1,84% (active),12%,4,99% (active),inactive,inactive,inactive,inactive
Cc1noc(C)c1-c1ccc2c(Nc3ccccc3C(C)(C)C)c(C(=O)NC3CCCC3)cnc2c1,79% (active),27%,-3,93% (active),inactive,inactive,inactive,inactive
Cc1cccc2[nH]c(-c3ccc(-c4cccc(CN5CCN(c6ccc(C#N)cn6)CC5)c4)s3)nc12,8%,37%,2,85% (active),inactive,inactive,inactive,inactive
CC1(C)N=C(N)N=C(N)N1OCc1cc(Cl)c(CON2C(N)=NC(N)=NC2(C)C)cc1Cl,77% (active),21%,3,94% (active),inactive,inactive,inactive,inactive
Cc1cccc(C)c1C1CCN(C2CCC(NC(=O)/C=C/c3ccccc3)CC2)CC1 (stereo not given),45%,42%,-1,100% (active),inactive,inactive,inactive,inactive
COc1cc(F)c2ncc(Cl)c([C@@H](O)CN3CCC(NCc4cc5c(cn4)OCCO5)CC3)c2c1,100% (active),11%,2,101% (active),inactive,inactive,inactive,inactive
COc1ccc(CCNCCCCCCNCCCc2ccc(Cl)cc2)cc1OC,2%,36%,1,96% (active),inactive,inactive,inactive,inactive
O=C(/C=C/c1ccc(Cl)c(Cl)c1)NCCCCCCN1CCN(C(=O)Nc2cc(Cl)nc(Cl)c2)CC1,0%,15%,-2,102% (active),inactive,inactive,inactive,inactive
O=C(NC1CCCCC1)C(c1cccs1)N(CCc1ccccc1)C(=O)c1ccco1 (stereo not given),63% (active),-10%,-1,92% (active),inactive,inactive,inactive,inactive
CCOC(=O)N/N=C/[C@H](CCc1ccccc1)NC(=O)[C@H](CC(C)C)NC(=O)c1cc2cccc(OC)c2o1,58% (active),3%,2,84% (active),inactive,inactive,inactive,inactive
